A selection: hits, their analogues and other compounds. The true share with any hit is near 18%.
CtBP-E1A blk – blocks the CtBP interaction with E1A. AlphaScreen GST-E1A/His-CtBP binding, 1536-well; stronger effect = lower value. activity change, % (test concentration not listed). 340,000 tested, 0.49% active. AID 651724; in the data active = activity change below about -65%; inconclusive = mostly about -30% to -63%
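Protein mix (5X: 125 nM each GST-E1A, His-CtBP) was incubated with pinned compound 2 h at 37 deg C in dark, in 50 mM Tris pH 8.0 buffer with 300 mM NaCl. Glutathione donor and nickel acceptor beads followed; AlphaScreen signal read after 1 h.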
TDP1 block – blocks human tyrosyl-DNA phosphodiesterase 1; 350,000 tested, 0.28% active; Q9NUW8; recombinant TDP1, AlphaScreen DNA substrate cleavage; AID 485290; Potency, µM (series often up to 130 µM), without a hit: top-dose activity change, negative = inhibition, hits mostly inhibitors; note: potency is the fitted concentration of half-maximal effect; nearly all actives have a fitted effect of over 40% in size
Target sequence (Q9NUW8 whole entry, looked up): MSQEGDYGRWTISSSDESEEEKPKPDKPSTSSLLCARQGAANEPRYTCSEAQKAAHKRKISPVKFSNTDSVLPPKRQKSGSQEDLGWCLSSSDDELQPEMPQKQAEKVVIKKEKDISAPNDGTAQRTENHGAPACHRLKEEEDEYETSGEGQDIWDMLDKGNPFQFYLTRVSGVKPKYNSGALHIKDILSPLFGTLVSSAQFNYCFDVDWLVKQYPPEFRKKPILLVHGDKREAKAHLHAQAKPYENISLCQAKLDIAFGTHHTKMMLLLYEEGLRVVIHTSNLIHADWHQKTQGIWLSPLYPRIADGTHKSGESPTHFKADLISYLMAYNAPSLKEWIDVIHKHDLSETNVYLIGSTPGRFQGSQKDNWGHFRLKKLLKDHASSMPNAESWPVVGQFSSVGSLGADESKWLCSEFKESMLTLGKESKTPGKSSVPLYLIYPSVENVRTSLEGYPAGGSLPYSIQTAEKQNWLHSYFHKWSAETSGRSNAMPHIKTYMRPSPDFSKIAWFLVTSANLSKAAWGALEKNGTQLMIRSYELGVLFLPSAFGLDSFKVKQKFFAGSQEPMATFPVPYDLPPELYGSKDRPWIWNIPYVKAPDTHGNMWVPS
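E. coli-derived human Tdp1, 1 nM final. Cpd preinc 15 min RT; substrate 15 nM final, 5 min RT; AS bead mix 10 ug/ml final, 10 min RT. Signal loss = tyrosine-FITC cleavage. No-enzyme wells = max signal.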
DT40 TDP1 CPT – growth inhibition of DT40 Tdp1-/-;hTDP1 cells with camptothecin (screen for TDP1 inhibitors); AID 686979; 420,000 tested, 12% active; Potency, µM (titrated, usually from 46.2 µM), for inactives: at the highest dose activity change, negative = growth inhibition, hits mostly inhibitors; chicken DT40 Tdp1-/-;hTDP1 cells + 20 nM CPT, ATP luminescence, 48 h; note: potency is the fitted concentration of half-maximal effect; nearly all actives have a fitted effect of over 55% in size
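Chicken DT40 Tdp1-/- cells complemented with human TDP1, 400 cells/well, exposed to compounds plus 20 nM camptothecin for at least 48 h at 37 C; viability read as ATP content by CellTiter-Glo luminescence.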
Six1-Eya2 blk – inhibitors of human Six1/Eya2 interaction; Q15475+O00167; AlphaScreen GST-Six1/His-Eya2 binding, biochemical; stronger effect = lower value; activity change, % (test concentration not listed); 360,000 tested, 0.56% active; in the data active = activity change below about -65%; inconclusive = mostly about -30% to -63%
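Compounds are tested against tagged Six1 and Eya2 proteins bridged by glutathione donor and nickel acceptor beads; after a one-hour incubation at 37 °C without light, AlphaScreen emission is recorded.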
TDP1 cell noCPT – qHTS for Inhibitors of human tyrosyl-DNA phosphodiesterase 1 (TDP1): qHTS in cells in absence of CPT; DT40 Tdp1-/- hTDP1 cells, no CPT, ATP luminescence, 48 h; Potency, µM (doses to about 46.2 µM), for inactives: at the highest dose activity change, negative = growth inhibition, usual class: inhibitors; 420,000 tested, 15% active; note: potency is the fitted concentration of half-maximal effect; nearly all actives have a fitted effect of over 55% in size
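Seeded 400 DT40-hTDP1 cells/well (vehicle DMSO, no 20 nM CPT); pinned compounds; ≥48 hr at 37 °C; CellTiter-Glo luminescence as viability measure.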
IL1B secr inh – inflammasome signaling inhibition, IL-1 beta readout; THP-1 LPS/ATP IL-1B secretion, AlphaLISA, 16 h; stronger effect = lower value; activity change, % at 57.5 µM; 360,000 tested, 4.7% active; in the data active = activity change below about -50%; inconclusive = mostly about -30% to -49%
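THP-1 cells pretreated 1 hr with compounds (up to 57.5 uM final), then stimulated with LPS (250 ng/mL final) plus ATP (1.25 mM final); secreted IL-1B measured by AlphaLISA after 16 hr, decreased signal indicating inhibition.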
An asterisk follows results filed as active; ? = inconclusive; / = no result shown; ! = not active in a repeat; [ ] = dose if it differs, or a comment. Unless noted, calls come from the whole dose curve; as a rule, active = well fitted curve in the direction sought with a large enough effect; inconclusive = small, poorly fitted or top-dose-only effect, or another doubt; inactive = no such curve, though single readings can be large; an effect the other way counts as inactive or inconclusive. % is set by controls: 0 for no effect and ±100 for the full control effect.

SMILES	CtBP-E1A blk	TDP1 block	DT40 TDP1 CPT	Six1-Eya2 blk	TDP1 cell noCPT	IL1B secr inh
CC(C)c1ccc(NC(=O)c2cc3c(s2)-c2ccccc2SC3)cc1	/	-5%	18µM*	/	?	/
Cc1ccnc(Nc2nc(-c3ccc(Cl)cc3)cs2)c1	-1	/	?	2	21µM*	5
Cc1ccc(OCCCCn2c(CCNC(=O)C3CCCCC3)nc3ccccc32)cc1	/	1%	?	/	16µM*	/
COc1cccc(C(=O)/C=C/Nc2ccc(S(=O)(=O)Nc3cc(OC)nc(OC)n3)cc2)c1	-29	2%	-7%	?	-6%	7
Cc1ccc(S(C)(=O)=O)cc1C(=O)OCC(=O)N(Cc1ccccc1)Cc1ccccc1	/	0%	21µM*	-7	16µM*	-3
Cc1cccc(CSC2=NCCN2C(=O)c2ccc(S(=O)(=O)N(C)C)cc2)c1	/	2%	?	0	23µM*	-1
CCOC(=O)c1sc(NC(=O)CCSC)nc1C	2	8%	?	-6	?	-10
CC(C)Oc1ccc(C(=O)Nc2cccc(S(=O)(=O)N3CCCC3)c2)cc1	-5	1%	29µM*	7	21µM*	?
O=C(NC(=S)Nc1ccc(-c2ccc(CO)o2)cc1)c1cccs1	-6	1%	-13%	-14	?	-19
COc1cccc(/C=N/NC(=O)CCCC(=O)Nc2ccc(Br)cc2)c1	-9	3%	21µM*	-7	21µM*	4
CC(C)OC(=O)c1c(-c2ccc(C(C)C)cc2)csc1NC(=O)C1CCCO1 (centres undefined)	-1	-7%	?	-1	15µM*	16
CCOC(=O)CSc1n[nH]c(-c2cccnc2)n1	-1	4%	6%	8	-16%	-81*
CC/C(=N\NC(=S)Nc1cccc(C)c1)c1ccccc1	-29	-5%	13µM*	-17	5.2µM*	-4
O=C1CC(c2ccccc2)Sc2ccccc2N1 (centres undefined)	-6	3%	13µM*	-1	10µM*	0
CC(C)(C)n1ncc2c(=O)n(Cc3ccccc3Br)cnc21	/	-5%	/	/	/	/
Cc1nn(-c2ccccc2)c(C)c1/C=C/C(=O)OCC(=O)N(C)C1CCS(=O)(=O)C1 (centres undefined)	?	5%	4%	0	-9%	-14
CC(C)CC(=O)NC(=S)NNC(=O)c1ccc(NC(=O)C2CCCCC2)cc1	?	9%	21µM*	?	12µM*	12
CCOc1cc(NC(=O)c2ccco2)c(OCC)cc1NC(=O)Cc1ccc(OC)c(OC)c1	-3	-2%	?	-4	8.2µM*	10
COc1ccc(CN2CCC2(C)C(=O)Nc2cccc(NS(C)(=O)=O)c2)c2ccccc12 (centres undefined)	-16	/	?	-14	?	-4
COc1cccc2c1C(=O)C[C@]1(CCCC[C@@H]1C)O2	12	-17%	-5%	14	?	46
CCOC(=O)c1c(C)[nH]c(C)c1S(=O)(=O)NCC(=O)N1CCN(c2ccccc2F)CC1	/	3%	?	/	-28%	/
O=C(OCc1nnc(-c2ccc([N+](=O)[O-])cc2)o1)C1CCN(C(=O)c2ccc(Cl)cc2)CC1	-12	3%[0.505 µM]	-22%	-4	-18%	6
O=C(NC1CCCC1)c1ccc2c(c1)N(Cc1c(F)cccc1Cl)C(=O)c1ccccc1S2	/	0%	16µM*	/	16µM*	/
Cc1cc(C)c(NC(=O)C2CCN(C(=O)N3CC(C)Oc4ccc(Cl)cc43)CC2)c(C)c1 (centres undefined)	/	10%	?	/	21µM*	/
CC(C)(C)c1ccc(CC(=O)N2CCC2(C)C(=O)NCc2ccc3c(c2)OCO3)cc1 (centres undefined)	1	/	?	-2	?	-12
SMILES	CtBP-E1A blk	TDP1 block	DT40 TDP1 CPT	Six1-Eya2 blk	TDP1 cell noCPT	IL1B secr inh
Nc1cc2sc(-c3ccc(C(=O)O)cc3)nc2cc1Cl	3	/	8.2µM*	-18	?	10
COc1ccc2[nH]c(-c3cccc(F)c3)cc(=O)c2c1	5	7%[234 µM]	0.33µM*	6	0.23µM*	27
CCc1ccccc1Nc1nc2ccccc2c2nncn12	/	5%	?	/	?	/
Cc1ccc(NC(=O)c2cncc(Br)c2)c([N+](=O)[O-])c1	2	0%	0%	8	-12%	0
CCN1C(=O)CC(C(=O)NCCc2ccc(S(N)(=O)=O)cc2)SC1=Nc1ccc(OC)cc1 (centres undefined)	2	2%	22%	-8	-25%	79
COc1ccc(CCNC(=S)Nc2cccc(C)c2)cc1	-1	-2%	?	-8	16µM*	1
COc1ccc(CCn2c(=O)c3cccnc3n(CC(=O)Nc3c(C)cc(C)cc3C)c2=O)cc1OC	/	-3%	-19%	/	?	/
COc1ccc(N2CSC(=S)N(c3ccc(OC)cc3)C2)cc1	-5	/	16µM*	-4	15µM*	-2
Cc1cnc(CNc2cc(-c3cccc(NS(C)(=O)=O)c3)ncn2)cn1	/	/	-1%	/	-6%	/
O=C(NCc1ccc(F)cc1)C1CCN(C(=O)c2cnn(-c3ccccc3)c2-n2cccc2)CC1	/	3%	?	/	?	/
CC1=CCC(C(=O)O)C(C(=O)Nc2cccnc2)C1 (centres undefined)	-10	5%	24%	0	-17%	11
N#Cc1ccc(-c2nc3ccc(Cl)cn3c2Cc2cccc(F)c2)cc1	8	/	?	7	?	0
CC(C)OCCCn1c(-c2ccco2)nc2nc3ccccc3nc21	6	-5%	?	-16	23µM*	-17
CSCCC(N=Cc1c(O)n(-c2ccc(F)cc2)c(=O)[nH]c1=O)C(=O)O (centres undefined)	/	-2%	/	/	/	/
